ChEMBL document CHEMBL4513216, “Probing the Open Global Health Chemical Diversity Library for Multistage-Active Starting Points for Next-Generation Antimalarials” (ACS Infect Dis, 2020)
Screen size: about 69,000 compounds; about 8,600 (12%) showed an effect of 50% or more. Only a selection was taken, and strong results are over-represented in it overall.

Test system: Plasmodium berghei
Test: Screen against P. berghei liver stage (PbLuc), transformed with Luciferase, at 10uM
Type: functional, HepG2
Conditions: tested at 10 uM

Structure (SMILES) | INHIBITION
CCCc1nc(N2CCCC(C)C2)c2c(n1)c(C)nn2CC (configuration not stated) | 66.5%
COCc1noc(-c2ccc(N3CCCC3c3ccc(F)cc3)nc2)n1 (configuration not stated) | 18.5%
Cc1noc(C2CCC3(CCN(C(=O)c4cc(C5CC5)on4)CC3)O2)n1 (configuration not stated) | 7.53%
CN(Cc1cccnc1)c1nc(-c2ccccn2)nc2c1CCNCC2 | -10.8%
CCC(C)NC(=O)c1cccc(CNC(=O)CC(F)(F)F)c1 (configuration not stated) | -76.9%
CC(C)[C@H](N)C(=O)N1CCCC(C2=Nc3ccccc3S(=O)(=O)N2)C1 (some centres not stated) | 26.4%
Cc1cc(C)n(CC2CN(c3ncnc4[nH]ccc34)CCO2)n1 (configuration not stated) | -21.7%
COc1ccc(C(C)NC(=O)N2CCNC(=O)CC2)cc1F (configuration not stated) | 74.8%
COc1ccc(/C=C/CN2C[C@@H]3CC[C@H]2CN(S(=O)(=O)N(C)C)C3)cc1 | 38.6%
Cc1csc(CN2CCC[C@]3(C[C@H](Oc4ccccn4)CO3)C2)n1 | 35.1%
Cc1cc(C)nc(Nc2cccc(C3CCCN(C)C3)n2)n1 (configuration not stated) | 28.4%
CCCc1nc(C(=O)NCc2cccnc2-n2cncn2)cs1 | -22.1%
CC(C)c1nc(-c2ccc(=O)[nH]n2)n(-c2ccc3c(c2)OCO3)n1 | 25.5%
Cc1ccc(C(=O)NCCS(=O)(=O)N2CCSCC2)n1C | -28.9%
CN(C)c1cc(C2CCCN2)ccn1 (configuration not stated) | 33.54%
CN1CCN(C)C(CNC(=O)N(C)Cc2ccccc2Cl)C1 (configuration not stated) | 17.1%
O=C(Nc1ccccc1)N1C[C@@H]2C[C@H](C(=O)N3CCOCC3)[C@H](C1)O2 | 55.4%
CC1=N[C@@]2(CC[C@@H]3CN(Cc4ccccc4F)C[C@@H]32)C(=O)N1CC1CC1 | 20.1%
Cc1cc(CN2C[C@@H]3CCCO[C@@H]3[C@H](NS(C)(=O)=O)C2)no1 | -13%
O=C(c1ccc(S(=O)(=O)NCc2ccon2)cc1)N1CCCCCC1 | -6.21%
Cc1nc(COC[C@@]23CCC[C@@H]2CN(CC2CCOCC2)C3)cs1 | -5.63%
Cc1nc(C2CCN(C(=O)c3ccnn3C)CC2)c2sccn12 | 15.9%
Cc1ncsc1CN1C[C@H](NC(=O)C2CCOCC2)[C@@H](C(C)C)C1 | 75.4%
CCCC(=O)Nc1cccc([C@H]2C[C@@H](NC(C)=O)CCO2)c1 | 33.85%

Structure (SMILES) | INHIBITION
O=C1CC2(CCN(CC3CC3)C2)CN1c1ccc2c(c1)OCO2 (configuration not stated) | 25%
OC1(Cn2ccc3ncccc32)CCN(Cc2ccccc2F)CC1 | 70.1%
O=C(NCC1CC1)[C@@H]1CCO[C@@H]2CCN(Cc3ccco3)C[C@H]21 | -22.8%
CNC(=O)c1cc2c(nc1NCC(C)C)CCN(S(C)(=O)=O)CC2 | -26.1%
COC1CCN(C(=O)C2CCCC2)CC(=O)N(C)c2ccccc21 (configuration not stated) | 33.6%
CCn1cc(S(=O)(=O)N2CCN(C(=O)c3cc(Br)cs3)CC2)c(C)n1 | 38.3%
CN(C)C(=O)N1C[C@H]2CC[C@@H](C1)N(C(=O)c1c(Cl)cccc1Cl)C2 | 12.1%
CC(=O)NC1CCN(C(=O)Nc2cccc(C(F)(F)F)c2)CC1 | 27.9%
Cc1ncc(C(=O)NC2CCN(CCOc3ccc(Br)cc3)CC2)s1 | 88.6%
CNC(=O)[C@@H]1[C@@H](OC(=O)Nc2ccccc2)C(=O)N(C)C12CCNCC2 | 35.8%
CC(C)Nc1cc(N2CCC(n3cc(C4CCCC4)nn3)CC2)ncn1 | 16.1%
CC(=O)Nc1nc(CN2CCCC2c2cnn(C)c2)cs1 (configuration not stated) | 34.9%
CCc1nc2n(n1)CC(NCc1cnc(-c3ccccc3)nc1)CC2 (configuration not stated) | 31.9%
O=C(c1ccc(NC2CC2)nc1)N1CCC(Nc2cccnn2)CC1 | 11.6%
Cc1cccc(C(=O)NC(C)CN2CCCC2=O)n1 (configuration not stated) | 4%
CCN(c1ccc(C(=O)NCCN2CCOCC2)cc1)S(=O)(=O)CC | 34.2%
Cc1cc(=O)n2nc(Oc3ccc(Cl)c(C)c3)sc2n1 | 16.3%
Cc1noc(C)c1C(=O)N1C[C@@H]2C[C@@H](c3ccncn3)O[C@@H]2C1 | -10.9%
Cc1cccc(CN2CC[C@H]3C[C@@H](C)O[C@@H]3C2)n1 | 76.5%
COCC(=O)N(Cc1cccc(C)c1)Cc1ccccc1OC | 51.7%
CCCc1ccc(C(C)Nc2ncnc3c2CCNC3)cc1 (configuration not stated) | 74.7%
Cc1cccnc1CN1CC[C@@](C)(O)[C@H](Oc2ccccc2)C1 | 24.4%
Cc1cnc2c(C(=O)N(C)Cc3cc(C4CC4)[nH]n3)cnn2c1 | 21.8%
Cc1c(NCC(C)(C)C)cccc1C(=O)NCc1ncnn1C | -30.1%

Structure (SMILES) | INHIBITION
CN(C)C(=O)CN1CCOCC2(C1)CN(c1ncc(F)cn1)CCO2 (configuration not stated) | 10.6%
Cc1cc(N2CCN(Cc3cn(C)nc3C)CC2)cc(C2CCNC2)n1 (configuration not stated) | 18.225%
COc1ccnc(N2CCN(C(=O)Cc3csc(C)n3)CC2)n1 | -55.4%
O=C(NC1CCC1)[C@@H]1CCO[C@@H]2CCN(CCc3ccccc3)C[C@H]21 | 53.5%
CCn1c(CN(C)Cc2csc(C)n2)nc2cc(F)ccc21 | 45.2%
COc1c(C)cnc(CN2CCC(N(C)C(=O)C(C)OC)CC2)c1C (configuration not stated) | -29.8%
CC(C)c1nc(C2CCCN2Cc2nccn2CC(F)(F)F)no1 (configuration not stated) | 26.4%
CCc1nnc(C2Cc3ccccc3CN2Cc2nc(C3CC3)no2)o1 (configuration not stated) | 60.9%
Cc1cc(N(C)C)nc(C2(C)CCCN2C(=O)c2cnccn2)n1 (configuration not stated) | 16.5%
O=c1c2sccc2nc2n1CCN(Cc1cccs1)CC2 | -3.41%
Cc1cccc(CN2CCCC3(CCN(c4cccnc4)C3=O)C2)n1 (configuration not stated) | 29%
O=c1cc(N2CCCC2)cnn1Cc1noc(C2CCCO2)n1 (configuration not stated) | 47.1%
Cc1nc(CN2CCC3(CC2)CCN(C(=O)c2cscn2)C3)cs1 | 75.4%
COC1CN(C(=O)C2CC2)CCC(=O)N(C)c2ccccc21 (configuration not stated) | 29%
CCn1cc(NC(=O)C2CCN(Cc3ccccc3)CC2)cn1 | 21.6%
Cc1nn(C)cc1CN1CCc2c(nc(-c3ccccn3)[nH]c2=O)C1 | 38.8%
CCNc1ncc(C(=O)NCCc2csc(-c3ncccn3)n2)cn1 | 56.6%
CCN1CCN(c2ncc(-c3cc(C)no3)c(-c3ccc(C)s3)n2)CC1 | 57.4%
Cc1ccccc1SC1CCN(C(=O)C2[C@H]3CNC[C@@H]23)CC1 (some centres not stated) | 90.7%
Cn1cnc2c1C(COCc1ccccc1)N(Cc1ccccn1)CC2 (configuration not stated) | 18.5%
CN(Cc1ccc(O)cc1)C(=O)NCc1nnc2n1CCCCC2 | -9.76%
CCc1noc(C(C)N(C)CC(=O)Nc2ccccc2Cl)n1 (configuration not stated) | 21.7%
CC(C)(C)c1nnnn1CC(=O)N(CCC#N)c1ccccc1 | 65.6%
CC(C)(C)c1nc(CN2CCc3onc(-c4cccc(F)c4)c3C2)no1 | 67.7%

Structure (SMILES) | INHIBITION
COc1cccc2c(=O)n(Cc3cccnc3)cnc12 | -20%
CN(Cc1ccco1)C1CCC12CCN(C(=O)c1ccco1)CC2 (configuration not stated) | -77.5%
CC(C)OCCN(C)C(C)c1cccc(S(N)(=O)=O)c1 (configuration not stated) | 26.3%
CC(=O)Nc1cccc(CN2CCCC2C(=O)Nc2nccs2)c1 (configuration not stated) | 34.6%
Cc1nc(N(C)C)cc(C2(C)CCCNC2)n1 (configuration not stated) | 8.42%
Cc1noc(C)c1CN1CCC2(CC1)NC(=O)CC2c1ccncc1 (configuration not stated) | 25.5%
CC(C)N1CC(C(=O)NCc2ccnc(-n3cccn3)c2)CC1=O (configuration not stated) | -28%
C=C(C)CN1CCC(NC(=O)NCCc2ccc(N(C)C)cc2)CC1 | 55.4%
CC(C)Cc1nnc2sc(-c3cc(C(C)C)n[nH]3)nn12 | 46.6%
Cc1cnc(N2CCc3cc(C(=O)O)c(N(C)C)nc3CC2)nc1 | 31.2%
CN(C)C(=O)c1nc2c(n1C)CCN(Cc1ccccc1)C2 | -31.4%
c1ccc(-c2cnc(CN(Cc3cccnc3)CC3CCCO3)o2)cc1 (configuration not stated) | -5.26%
Cc1noc([C@]23COC[C@H]2CN(C(=O)COC2CCCC2)C3)n1 | -5.89%
Cc1ccc(CC(=O)N2CCCC(c3ccn[nH]3)C2)cn1 (configuration not stated) | 22.965%
FC1(F)CCN(Cc2ccccn2)CC12CCN(c1cccnc1)C2 (configuration not stated) | 85.9%
COC(=O)c1cccc(CNC(=O)NCCC(F)(F)F)c1 | 41.4%
Cc1cccc(CN2CCCC3(CCN(CC(=O)N(C)C)C3=O)C2)n1 (configuration not stated) | 27.6%
O=C1CCC(=O)c2oc3ccc(Br)cc3c2N1 | 0.207%
Cc1cc(CN(C)C(=O)c2ccc(F)c(C(F)(F)F)c2)no1 | 23.5%
CCOCC(O)CN1CCN(C(=O)Cc2cccc(C)c2)CC1 (configuration not stated) | -52.95%
CN(C)CCN1C[C@@H]2CN(C(=O)c3ccsc3)C[C@@H]2C1=O | 3.47%
Cc1nc(-c2ccsc2)ccc1C(=O)NCCN1CCN(C)CC1 | 18.515%
C[C@@H](NC(=O)c1cnccn1)c1c(-c2ccc(Cl)cc2)noc1C(=O)O | 26%
CC(=O)N1CC(C(=O)N2CCCC(Cn3ccnc3C)C2)C1 (configuration not stated) | -3.7%

Structure (SMILES) | INHIBITION
COc1c(C2CCCN2Cc2cccc(C(N)=O)c2)c(C)nn1C (configuration not stated) | -11.4%
CC(C)(CO)Nc1cc(-c2cn[nH]c2)ncn1 | 56%
C[C@H](O)CNc1cc(-c2ccncc2)ncn1 | 54.5%
CCCn1cc2c(C(F)F)cc(SCC(=O)O)nc2n1 | 32.3%
COc1cc(C(=O)NS(=O)(=O)c2cncc(Br)c2)cc(Cl)c1OC | 5.23%
Cc1nc(NCc2nccn2C)cc(C2COCCN2)n1 (configuration not stated) | 23.375%
Cn1cc(CN2CCCC3(CCN(C(=O)c4ccoc4)C3)C2)cn1 (configuration not stated) | 42.7%
Cn1ncc2c(NCCn3cccc3)nc(C3CCCC3)nc21 | 29.4%
CCC(=O)N(C)C1CCN(Cc2ncc(C)c(OC)c2C)CC1 | 10.8%
CCn1nc(C)c2nc(C)nc(NCCc3ccc(C)cc3)c21 | 62.7%
O=C(N1CCOCC1)N1CCCC(c2ncncc2-c2ccncc2)C1 (configuration not stated) | 5.11%
Cc1cc(NCCCC(F)(F)F)n2nc(C)cc2n1 | 42.3%
CN(C)c1ccc(C(=O)NCc2ccc(N3CCOCC3)cc2)cn1 | 12%
O=C(NCCN1CCOCC1)NCc1ncc(-c2ccccc2)o1 | 2.37%
CC(C)c1nnc(N2C[C@H]3CC[C@@H](C2)N(Cc2ccccc2)C3)s1 | 87.2%
CCC[C@H]1CN(c2nccc(OC)n2)C[C@@H]1NS(=O)(=O)N(C)C | 56.6%
Cc1ccc(C(=O)Nc2cn[nH]c2)cc1F | 0.5%
O=S(=O)(CCCN1CCCC1Cn1cccn1)c1ccccc1 (configuration not stated) | 24%
CC(CCc1ccc(O)cc1)NC1CCN(S(C)(=O)=O)CC1 (configuration not stated) | 55.5%
Cc1ccc(O)c(C(=O)N2C[C@@H](C(=O)O)[C@H](c3ccccc3)C2)c1 | 19.4%
COCCN1CCOCC12CCN(C(=O)c1ccoc1)CC2 | 21.8%
